Bioassay records from PubChem.
TDP1 cell CPT = qHTS for Inhibitors of human tyrosyl-DNA phosphodiesterase 1 (TDP1): qHTS in cells in presence of CPT | 12% of 420,000 active | Potency, µM (doses to about 46.2 µM), without a hit: at the highest dose activity change, negative = growth inhibition, actives largely listed as inhibitors | chicken DT40 Tdp1-/-;hTDP1 cells + 20 nM CPT, ATP luminescence, 48 h; also: potency is read from the fitted curve at half-maximal effect; nearly all actives have a fitted effect of over 55% in size
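Chicken DT40 Tdp1-/- cells complemented with human TDP1, 400 cells/well, exposed to compounds plus 20 nM camptothecin for at least 48 h at 37 C; viability read as ATP content by CellTiter-Glo luminescence.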
HT1080NT lethal = qHTS for induction of synthetic lethality in tumor cells producing 2HG: qHTS for the HT-1080-NT fibrosarcoma cell line. HT-1080-NT fibrosarcoma viability, CellTiter-Glo ATP luminescence, 48 h. Potency, µM (series often up to 46.1 µM), for the others: top-dose activity, negative = less viability, usual class: cytotoxic. 1.6% of 360,000 active;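 also: NT is the 2HG producing partner of a matched IDH1 knockdown line; potency is read from the fitted curve at half-maximal effect; 0% = DMSO-treated cells and -100% = media-only wells without cells; nearly all actives have a fitted effect of over 55% in size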
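HT-1080-NT fibrosarcoma cells (2HG-overproducing), 750 cells/well in RPMI with 5% FBS, dosed after 2 h and incubated 48 h at 37C. CellTiter-Glo luminescence normalized to DMSO and no-cell wells; concentration-response curves fitted and classed.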
IL1B secr inh = qHTS for Inhibitors of Inflammasome Signaling: IL-1-beta AlphaLISA Primary Screen; THP-1 LPS/ATP IL-1B secretion, AlphaLISA, 16 h; stronger effect = lower value; activity change, % at 57.5 µM; 4.7% of 360,000 active; AID 743279, 2014; in the data active = activity change below about -50%; inconclusive = mostly about -30% to -49%
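Secreted IL-1B measured by AlphaLISA bead assay after 16 h compound exposure of THP-1 cells; compounds (final up to 57.5 uM) added 1 h before LPS (250 ng/mL) and ATP (1.25 mM) stimulation; lower signal means less secretion.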
TDP1 cell noCPT = qHTS for Inhibitors of human tyrosyl-DNA phosphodiesterase 1 (TDP1): qHTS in cells in absence of CPT; 15% of 420,000 active; Potency, µM (doses to about 46.2 µM), inactives show at the top dose activity change, negative = growth inhibition, actives largely listed as inhibitors; AID 686978, 2013; DT40 Tdp1-/- hTDP1 cells, no CPT, ATP luminescence, 48 h; also: potency is read from the fitted curve at half-maximal effect; nearly all actives have a fitted effect of over 55% in size
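A cellular qHTS used chicken DT40 cells lacking endogenous Tdp1 but carrying stably transfected human TDP1. Compounds were applied without camptothecin, and cell growth kinetics were judged by ATP-dependent luminescence after ≥48 hr.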
ALOX12 inh = Primary qHTS assay for inhibitors of human arachidonate 12S-lipoxygenase (ALOX12): Round 2. Polyunsaturated fatty acid lipoxygenase ALOX12 (Homo sapiens), P18054. purified 12hLO, xylenol orange hydroperoxide absorbance. Potency, µM (series often up to 108 µM), inactives show top-dose activity change, negative = inhibition, actives largely listed as inhibitors. 1.1% of 580,000 active; also: potency is read from the fitted curve at half-maximal effect
Target sequence (P18054 whole entry, looked up): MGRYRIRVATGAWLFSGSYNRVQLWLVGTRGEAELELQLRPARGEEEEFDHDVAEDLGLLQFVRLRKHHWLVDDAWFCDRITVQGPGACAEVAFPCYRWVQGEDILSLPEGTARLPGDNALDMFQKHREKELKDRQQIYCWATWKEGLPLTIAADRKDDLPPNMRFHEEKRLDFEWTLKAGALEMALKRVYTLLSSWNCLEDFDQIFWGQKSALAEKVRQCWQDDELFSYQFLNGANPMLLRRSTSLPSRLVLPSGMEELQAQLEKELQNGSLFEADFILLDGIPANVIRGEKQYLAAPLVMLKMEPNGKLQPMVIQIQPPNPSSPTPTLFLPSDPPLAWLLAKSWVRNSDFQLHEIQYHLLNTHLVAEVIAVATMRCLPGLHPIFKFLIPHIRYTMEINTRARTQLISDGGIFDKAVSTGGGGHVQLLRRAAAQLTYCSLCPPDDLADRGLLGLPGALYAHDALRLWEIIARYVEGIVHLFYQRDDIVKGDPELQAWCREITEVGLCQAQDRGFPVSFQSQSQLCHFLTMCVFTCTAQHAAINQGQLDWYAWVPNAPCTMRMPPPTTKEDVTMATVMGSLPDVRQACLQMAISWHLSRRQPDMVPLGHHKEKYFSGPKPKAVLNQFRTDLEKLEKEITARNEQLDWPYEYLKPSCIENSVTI
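Hydroperoxide product was detected by ferrous iron/xylenol orange as the 573 to 405 nm absorbance ratio. Arachidonic acid at 40 uM (final) was turned over for 30 min at room temperature by 150 nM human 12hLO, pH 7.0 Hepes buffer, after 15 min compound preincubation.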
HT1080 IDH1KD tx = qHTS for induction of synthetic lethality in tumor cells producing 2HG: qHTS for the HT-1080-IDH1KD cell line; HT-1080 IDH1 knockdown viability, ATP luminescence, 48 h; AID 686971, 2013; Potency, µM (highest dose often 46.1 µM), without a hit: top-dose activity, negative = toxicity, hits mostly cytotoxic; 2% of 360,000 active;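 also: potency is read from the fitted curve at half-maximal effect; 0% = DMSO wells and -100% = cell-free medium wells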
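Viability of IDH1-knockdown HT-1080 fibrosarcoma cells was assessed by CellTiter-Glo after 48 h at 37 °C with titrated compound; concentration-effect curves were classified by fit quality and response size.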
* hit, by the source's call; ? = inconclusive; . = no result shown; [ ] = another dose, or the depositor's remark. The sample as a whole holds a higher share of hits than the screen did. Unless noted, calls follow the shape of the dose curve; as a rule, active = well fitted curve in the direction sought with a large enough effect; inconclusive = small, poorly fitted or top-dose-only effect, or another doubt; inactive = no such curve, though single readings can be large; an effect the other way counts as inactive or inconclusive. Unless noted, % is scaled to controls: 0 for no effect and ±100 for the full control effect.

SMILES	TDP1 cell CPT	HT1080NT lethal	IL1B secr inh	TDP1 cell noCPT	ALOX12 inh	HT1080 IDH1KD tx
Cc1cc(C)c(Cn2cnc(-c3ccc([N+](=O)[O-])cc3)c2)c(C)c1	13µM*	-22%	-64*	15µM*	-20%	?
CC(C)N(C(C)C)S(=O)(=O)c1ccc(NN)nc1	?	?	94	?	5%	?
O=C(O)c1c2c(nc3ccc(S(=O)(=O)N4CCC(C(=O)NC5CCCCCC5)CC4)cc13)CCCC2	-6%	-1%	4	8%	?	4%
CSc1ccc(-c2cccc(C=O)c2)cc1	.	.	.	.	0%[12.5 µM]	.
CN(CC(=O)Nc1ccc(Cl)c(C(F)(F)F)c1)C(=O)C1CC(=O)N(Cc2ccco2)C1 (stereo not given)	13µM*	-15%	-21	23µM*	-24%	-8%
CC(=O)N(O)c1ccc(/C=C2\C=Cc3ccccc32)cc1	1.4µM*	.	.	3.2µM*	.	.
COc1ccc2[nH]c3c(c2c1)CCN1C(=O)N([C@@H](C)C(=O)NCc2c(F)cccc2Cl)C(=O)[C@]31C	18µM*	-5%	-8	?	21%	-1%
O=C(Cn1cncn1)N/N=C/c1ccccc1O	15µM*	-21%	37	13µM*	7%	0%
CC1=CC(C)C(COC(=O)C[N+]2(C)CCOCC2)C(C)C1 (stereo not given)	.	.	.	.	20µM*	.
O=C(NCC(=O)N1CCCCC1)c1sc2ccccc2c1Cl	-8%	7%	?	-21%	-2%	12%
CCCCC[C@H](C)N1C[C@@H](COCc2ccccc2)Oc2cc(N3CCC[C@H]3CO)ccc2S1(=O)=O	?	?	-23	?	0%	?
Cc1cc(NC(=O)CSc2nc(-c3ccccc3Cl)nc3c2c(=O)n(C)c(=O)n3C)no1	-9%	17%	20	-1%	5%	19%
CC(=O)Nc1ccc(C23CC4CC(CC(C4)C2)C3)cc1	-1%	-3%	11	?	-26%	4%
COC(=O)C1(Cc2cc(-c3cccc(Br)c3)no2)CCN(C(=O)OC(C)(C)C)CC1	?	-10%	-7	?	-5%	-17%
CCOc1ccc(NCc2cccn2-c2nnc(N3CCC(C(=O)NCCCN4C(C)CCCC4C)CC3)s2)cc1 (stereo not given)	?	?	-7	?	-4%	?
O=C1NC(c2cccc(Br)c2)=N/C1=C\c1ccco1	?	-1%	80	-12%	45µM*	0%
Cc1cc(-c2nc3ccccc3s2)ccc1N	?	-17%	-12	?	-10%	-26%
Cn1cc(Br)c(C(=O)Nc2sc3c(c2C(N)=O)CCCC3)n1	?	-9%	-82*	16µM*	-2%	-4%
CC(C)(CN1CCN(C(c2ccccc2)c2ccccc2)CC1)NS(=O)(=O)c1ccccc1	23µM*	-5%	13	16µM*	-6%	-18%
COc1ccc(NC(=O)COc2ccccc2Cl)cc1S(=O)(=O)N1CCCCC1	?	-12%	-9	-15%	?	-10%
C[C@@H]1CN([C@H](C)CO)C(=O)c2cccc(NC(=O)NC3CCCCC3)c2O[C@@H]1CN(C)C(=O)Nc1ccc(C(F)(F)F)cc1	16µM*	?	-67*	?	.	?
COc1cc(CC(=O)Nc2cc(S(=O)(=O)N3CCCCC3)ccc2C)cc(OC)c1OC	.	.	.	.	22µM*	.
Cc1ccnc(SCC(=O)N2CCc3ccccc32)n1	-11%	16%	-5	-12%	1%	5%
O=C1Nc2ccccc2CC12CCN(CC1CCCCC1)C2 (stereo not given)	.	.	.	.	19%[176 µM]	.
Cc1ccc(C(=O)Nc2cccc(C(=O)N3CCOCC3)c2)cc1Cl	5%	6%	12	?	-12%	2%
SMILES	TDP1 cell CPT	HT1080NT lethal	IL1B secr inh	TDP1 cell noCPT	ALOX12 inh	HT1080 IDH1KD tx
CCc1cc(C(=O)N2CCCc3ccccc32)sc1C	?	6%	12	-22%	0%	10%
CCOC(=O)Nc1ccc(C(=O)OCC23CC4CC(CC(C4)C2)C3)cc1	.	.	.	.	25%	.
COCCNc1nc2c(c(=O)n(C)c(=O)n2C)n1Cc1cccc(C)c1	6.5µM*	-9%	22	7.3µM*	19%	-19%
CC(C)(O)CCc1ccc(C(=O)NCc2noc(-c3ccco3)n2)cc1	.	.	.	.	56%	.
Cc1ccc(Cl)cc1N1CCN(C(=O)c2cc3c(=O)n(C)c4ccccc4c3n2C)CC1	18µM*	2%	56	16µM*	378%	5%
Cc1csc(SCC(=O)Nc2sc3c(c2C#N)CCC3)n1	?	-3%	8	?	348%	-24%
COc1ccc(NC(=O)Cc2ccc(N(Cc3ccc(C)cc3)C(=O)c3ccco3)cc2)cc1	.	.	.	.	6%	.
COc1ccc2cc(C(=O)N3CCc4n[nH]c(=O)n4CC3)[nH]c2c1	.	.	.	.	41%	.
Cc1cc(O)c2c(C)c(CC(=O)N3CCCCC3)c(=O)oc2c1	4%	.	.	?	-23%	.
O=C1c2ccccc2C(=O)N1c1ncc(Cc2ccc(Cl)cc2)s1	18µM*	7%	15	?	-2%	-5%
COc1cc(NC(=O)c2cccc([N+](=O)[O-])c2)ccc1NC(=O)c1cc2ccccc2o1	?	-3%	-1	8.2µM*	9%	-3%
COc1ccc(CCN2C(=O)CN(C3CCCCCC3)C(=O)C2c2ccc(OC(C)C)c(OC)c2)cc1OC (stereo not given)	?	.	.	?	-26%	.
CCOC(=O)Cc1csc(NC(=O)c2cc(-c3ccncc3)nc3ccccc23)n1	16µM*	13%[9.24 µM]	30	?	?	-10%
COC(=O)[C@]12CCCCC=C1N(Cc1ccc(Cl)cc1Cl)C(=O)[C@H](CC(=O)NCc1ccc(OC)c(OC)c1)C2	?	?	-13	?	68%	13µM*
N#C/C(=C\c1cccs1)C(=O)c1ccccc1Cl	29µM*	?	-98*	16µM*	?	?
